The record followed here is PubChem BioAssay (NCATS).

SMILES strings stand for the structures. Inconclusive results are not listed. Active and inactive are the calls of the source. Unless noted, the call rests on the fitted dose curve; in most records, active means well fitted inhibition curve with a large enough effect; inconclusive means small, poorly fitted or top-dose-only effect; inactive means no such curve, though single readings can be large or run the other way.
Potency means the concentration at half of the fitted maximal effect.

Tested on in one experiment: not listed separately
Put plainly: Primary qHTS to identify inhibitors of SARS-CoV-2 cell entry (AID 1645846; calls by dose curve; further: nearly all actives have a fitted effect of over 45% in size). Particulars: SARS-CoV-2 pseudovirus cell entry assay, luminescence; activity change, negative = inhibition: at 57.1 µM (top of the series) unless noted; series mostly up to 57.1 µM. A digest of the protocol:
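HEK293 cells stably expressing human ACE2, pre-treated 1 h with compound, then infected with MLV particles pseudotyped with Wuhan-Hu-1 spike (C-terminal 19-aa truncation). Luciferase luminescence after 48 h at 37 °C, normalised to spike PP and bald PP.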
In general terms: Quantitative high-throughput screening tests each substance at several concentrations.
As to `C=CCc1cccc(/C=N/NC(=O)CN2CCN(Cc3ccccc3)CC2)c1O`, the Potency was 31.6 µM (active).

With `C[C@@H](Oc1cc(-c2cnn(C3CCNCC3)c2)cnc1N)c1c(Cl)ccc(F)c1Cl`, the Potency was 11.2 µM (active).

Consider `OCCn1cc(-c2cnc3nnn(Cc4ccc5ncccc5c4)c3n2)cn1`, for which the compound was classed as inactive.

On to `CCc1cncnc1N1CCN(Cc2nc3ccc(C(F)(F)F)cc3[nH]2)CC1`, for which the Potency is 28.2 µM (active).

On to `CN(NC(=O)CC(=O)NN(C)C(=S)c1ccccc1)C(=S)c1ccccc1`, for which the activity change, negative = inhibition was -97.7%.

`CC(C)(C)c1cc(C(=O)O)c(NC(=O)Nc2ccc3[nH]ncc3c2)s1`: the compound was called inactive.

Take `C[C@@H]1CCN(C(=O)CC#N)C[C@@H]1N(C)c1ncnc2[nH]ccc12`: the activity change, negative = inhibition is -1.42%.

For `c1ccc(C2(c3ccccc3)CC2C2=NCCN2)cc1` (stereo not drawn), the activity change, negative = inhibition was -20.9%.

As for `COc1ncc(-c2ccc3nccc(-c4ccnnc4)c3c2)cc1NS(=O)(=O)c1ccc(F)cc1F`, the Potency was 2.51 µM (active).

Consider `CN(C)CCN(C)C(=O)c1ccc(NC(=O)Nc2ccc(-c3nc(N4CCOCC4)c4ccn(CC(F)(F)F)c4n3)cc2)cc1`, for which the activity change, negative = inhibition was -96.8%.

On to `CC(C)(C)COc1ccc(-n2cc(C(=O)O)cn2)cc1C#N`, for which the activity change, negative = inhibition is -72.8%.

Regarding `CC[C@@]1(O)C(=O)OCc2c1cc1n(c2=O)Cc2cc3ccccc3nc2-1`, the activity change, negative = inhibition was -94.8%.

The next experiment deals with Papain (Carica papaya) (UniProt P00784). The experiment is described as follows: Primary qHTS assay for inhibitors of the protease papain (AID 1645873).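 Further: papain turnover of Z-FR-AMC read as the AMC fluorescence gain over 10 min.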 On activity change, negative = inhibition: on the % scale 0 is the no-effect control and ±100 the full control effect. Particulars: papain Z-FR-AMC cleavage, AMC fluorescence; series mostly up to 49.8 µM; activity change, negative = inhibition: at the top concentration.
Papain (Carica papaya), sequence (P00784 whole entry, looked up): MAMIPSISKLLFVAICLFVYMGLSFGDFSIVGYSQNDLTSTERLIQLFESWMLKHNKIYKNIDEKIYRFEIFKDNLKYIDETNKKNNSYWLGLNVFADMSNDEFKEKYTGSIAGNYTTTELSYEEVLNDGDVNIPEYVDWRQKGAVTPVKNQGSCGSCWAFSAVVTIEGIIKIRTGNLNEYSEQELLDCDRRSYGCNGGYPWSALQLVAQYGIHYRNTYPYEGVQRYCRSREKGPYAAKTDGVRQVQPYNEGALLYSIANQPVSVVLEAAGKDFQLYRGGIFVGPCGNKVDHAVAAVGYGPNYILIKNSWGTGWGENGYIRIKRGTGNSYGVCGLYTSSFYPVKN
On to `NC1CC1c1ccccc1` (stereo not drawn), for which the “activity change, negative = inhibition” value is -9.81% (inactive).

As for `CS(=N)(=O)CC[C@H](N)C(=O)O` (stereo partly drawn), the “activity change, negative = inhibition” value is 21.7% (inactive).

For the compound `O=C(O)CC[N+](=O)[O-]`, the “activity change, negative = inhibition” value is -8.37% (inactive).

For `CN1C2CCC1CC(OC(=O)c1cc(Cl)cc(Cl)c1)C2` (stereo not drawn), the “activity change, negative = inhibition” value is -8.73% (inactive).

For the compound `S=C(NC1CCCCC1)N1CCC(c2cnc[nH]2)CC1`, the “activity change, negative = inhibition” value is -4.95% (inactive).

For `COc1ccc2c(c[n+](C)c3c4cc5c(cc4ccc23)OCO5)c1OC`, the “activity change, negative = inhibition” value is -26.2% (inactive).

`c1ccc2sc(C3(N4CCCCC4)CCCCC3)cc2c1`: the “activity change, negative = inhibition” value was 8.19% (inactive).

Consider `Cc1nccc2c1[nH]c1ccccc12`, for which the Potency is 28.2 µM (active).

With `NC(=O)CN1CC(O)CC1=O` (stereo not drawn), the “activity change, negative = inhibition” value was 11.4% (inactive).

As to `NCCc1c[nH]c2ccc(O)cc12`, the “activity change, negative = inhibition” value is -13.6% (inactive).

As to `C[C@@H](N)Cc1cnc[nH]1`, the “activity change, negative = inhibition” value was 41.9% (inactive).

As for `Cn1cnc(CCN)c1`, the “activity change, negative = inhibition” value is -8.55% (inactive).

`CCCN1CCC[C@H](c2cccc(O)c2)C1`: the “activity change, negative = inhibition” value was 4.59% (inactive).

`c1ccc(C2(c3ccccc3)CC2C2=NCCN2)cc1` (stereo not drawn): the “activity change, negative = inhibition” value was -5.67% (inactive).

In the case of `CNCCc1c[nH]c2ccc(O)cc12`, the “activity change, negative = inhibition” value was -6.57% (inactive).

Turning to `CC[C@@]1(O)C(=O)OCc2c1cc1n(c2=O)Cc2cc3ccccc3nc2-1`, the Potency was 3.98 µM (active).
